Literature values as cited in PubChem BioAssay AID977608.
The campaign covered roughly 4,300 compounds. About 4,300 (100%) were called active. The limit is not given here; nearly all actives have IC50 up to about 1400 µM. So high a share suggests a set chosen from earlier hits. The list shows a part of the results.

Assay: protein-ligand inhibition affinities from structures – PDB-derived complexes (AID 977608)

For `CC(=O)N[C@H]1[C@H]([C@H](O)[C@H](O)CO)O[C@@H](C(=O)O)C[C@@H]1NC(N)N`, the IC50 (literature IC50, protein: Neuraminidase, PDB entry 4mwr) is given as 0.41 nM (active) and the IC50 (literature IC50, protein: Neuraminidase, PDB entry 4mwx) is given as 75.7 nM (active).

In the case of `CO[C@@H]([C@@H]1OC(C(=O)O)=C[C@H](NC(N)N)[C@H]1NC(C)=O)[C@H](O)CO`, the IC50 (literature IC50, protein: Neuraminidase, PDB entry 4hzw) is given as 1.31 nM (active).

In the case of `CC(C)[C@H](NC(=O)CCc1ccccc1)[P+](O)(O)C[C@@H](CCCCCN)C(=O)O`, the IC50 (literature IC50, protein: Carboxypeptidase B, PDB entry 3wc7) is given as 5.5 nM (active).

In the case of `Nc1c2ncn3c2nc[n+]1[C@@H]1C[C@H](CO[P+](O)(O)O[P+](O)(O)OC[C@H]2O[C@@H]3[C@H](O)[C@@H]2O)[C@@H](O)[C@H]1O`, the IC50 (literature IC50, protein: ADP-ribosyl cyclase 1, PDB entry 3u4i) is listed as 129000 nM (active).

In the case of `Nc1[nH]c2c(=O)n3cnc2[n+]1[C@@H]1O[C@H](CO[P+](O)(O)O[P+](O)(O)OC[C@H]2O[C@@H]3[C@H](O)[C@@H]2O)[C@@H](O)[C@H]1O`, the IC50 (literature IC50, protein: ADP-ribosyl cyclase 1, PDB entry 3u4h) is given as 56000 nM (active).

In the case of `C/C(=C\CO[P+](O)(O)O[P+](O)(O)O)CS`, the IC50 (literature IC50, protein: 4-hydroxy-3-methylbut-2-enyl diphosphate reductase, PDB entry 4h4e) is listed as 210 nM (active).

For `C/C(=C\CO[P+](O)(O)O[P+](O)(O)O)CN`, the IC50 (literature IC50, protein: 4-hydroxy-3-methylbut-2-enyl diphosphate reductase, PDB entry 4h4d) is listed as 150 nM (active).

In the case of `C[C@]1(c2cc(NC(=O)c3ccc(C#N)cn3)ccc2F)NC(N)O[C@H](C(F)(F)F)[C@@H]1F` (stereo partly specified), the IC50 (literature IC50, protein: Beta-secretase 1, PDB entry 4j1k) is given as 13 nM (active).

In the case of `C[C@]1(c2cc(NC(=O)c3ccc(C#N)cn3)ccc2F)NC(N)O[C@@H](C(F)(F)F)[C@@H]1F` (stereo partly specified), the IC50 (literature IC50, protein: Beta-secretase 1, PDB entry 4j1i) is given as 40 nM (active).

For `O=C(CCc1cc(C(=O)c2cccc(F)c2)c[nH]1)C[C@@H](O)C(=O)O`, the IC50 (literature IC50, protein: DNA nucleotidylexotransferase, Tdt core, PDB entry 4iqt) is given as 780 nM (active).

For `CC(=O)O[C@]1(C(C)=O)CC[C@H]2[C@@H]3CCC4=CC(=O)CCC4=C3[C@@H](c3ccc(N(C)C)cc3)C[C@@]21C`, the IC50 (literature IC50, protein: Progesterone receptor, PDB entry 4oar) is listed as 0.038 nM (active).

For `CC(C)C1=CC2=CC(=O)[C@H]3C(C)(C)CCC[C@]3(C)C2=C(O)C1=O`, the IC50 (literature IC50, protein: Farnesyl pyrophosphate synthase HsFPPS-11, PDB entry 4p0x) is given as 1200 nM (active).

In the case of `O=C1N=CN2NC(Sc3ccc(F)cc3F)=CC=C2C1c1c(Cl)cccc1Cl` (stereo unspecified), the IC50 (literature IC50, protein: human p38 kinase, Mitogen-activated protein kinase 14, MAPK14, PDB entry 3fc1) is listed as 10 nM (active).

In the case of `CCCNc1nc(N)c(C(O)c2cccc([N+](=O)[O-])c2)s1` (stereo unspecified), the IC50 (literature IC50, protein: Cyclin-dependent kinase 2, PDB entry 3r8v) is given as 2900 nM (active).

For `CCCNc1nc(N)c(C(O)c2cccnc2)s1` (stereo unspecified), the IC50 (literature IC50, protein: Cyclin-dependent kinase 2, PDB entry 3qtq) is listed as 3100 nM (active).

In the case of `CCCNc1nc(N)c(C(O)c2ccccn2)s1` (stereo unspecified), the IC50 (literature IC50, protein: Cyclin-dependent kinase 2, PDB entry 3s0o) is listed as 33000 nM (active).

For `CC(C)Nc1nc(N)c(C(O)c2cccnc2)s1` (stereo unspecified), the IC50 (literature IC50, protein: Cyclin-dependent kinase 2, PDB entry 3rk9) is given as 520 nM (active).

In the case of `CCCNc1nc(N)c(C(O)c2ccc3ccccc3c2)s1` (stereo unspecified), the IC50 (literature IC50, protein: Cyclin-dependent kinase 2, PDB entry 3r8u) is listed as 5000 nM (active).

In the case of `CCCNc1nc(N)c(C(O)c2ccncc2)s1` (stereo unspecified), the IC50 (literature IC50, protein: Cyclin-dependent kinase 2, PDB entry 3r8z) is given as 49000 nM (active).

In the case of `COc1cc2nccc(Oc3ccc4oc(Nc5ccc(Cl)cc5)nc4c3)c2cc1OC`, the IC50 (literature IC50, protein: ALK tyrosine kinase receptor (C1097S, R1275Q mutation), PDB entry 4fny) is given as 16 nM (active).

For `CC(=O)Nc1cccc(-c2ccn([C@@H](Cc3cc[n+]([O-])cc3)c3ccc(OC(F)F)c(OCC4CC4)c3)n2)c1`, the IC50 (literature IC50, protein: cAMP-specific 3',5'-cyclic phosphodiesterase 4D, PDB entry 3v9b) is given as 0.5 nM (active).

For `CN1C2C(=NC[C@@H]1CNc1ccc(C(=O)N[C@@H](CCC(=O)N[C@@H](CCC(=O)O)C(=O)O)C(=O)O)cc1)NC(N)=NC2O` (stereo partly specified), the IC50 (literature IC50, protein: Cyclic AMP-GMP synthase DncV (D193N mutant), PDB entry 4u0m) is given as 1690 nM (active) and the IC50 (literature IC50, protein: Cyclic AMP-GMP synthase DncV, PDB entry 4u03) is given as 1690 nM (active).

For `CN1C2=C(NC[C@@H]1CNc1ccc(C(=O)N[C@@H](CCC(=O)N[C@@H](CCC(=O)O)C(=O)O)C(=O)O)cc1)NC(N)=NC2O` (stereo partly specified), the IC50 (literature IC50, protein: Cyclic AMP-GMP synthase DncV (deletion mutant D-loop), PDB entry 4u0n) is given as 1690 nM (active).

In the case of `O=C(Nc1nc2ccccc2s1)c1cccc2c1CN(c1nc(C(=O)O)c(CCCOc3ccc(-n4ncc5cncnc54)cc3)s1)CC2`, the IC50 (literature IC50, protein: Bcl-2-like protein 1 Bcl-xL, PDB entry 4tuh) is listed as 100000 nM (active).

In the case of `Cc1c(-c2c([C@H](OC(C)(C)C)C(=O)O)n(C)c(=O)c3ccccc23)cc(F)c2c1CCCO2`, the IC50 (literature IC50, protein: HIV-1 Integrase HIV-1 IN, PDB entry 4ojr) is given as 38 nM (active).

In the case of `CCc1sc(-c2ccc(OC)c(OCCF)c2)nc1CSc1nc(N)cc(N)n1`, the IC50 (literature IC50, protein: Deoxycytidine kinase, Human dCK C4S-S74E mutant, PDB entry 4jlm) is given as 22.7 nM (active).

For `Cc1ccc(CN(C)c2cc(C)nc3ncnn23)cc1`, the IC50 (literature IC50, protein: Bromodomain-containing protein 4, PDB entry 4men) is given as 125000 nM (active).

For `C[N+](C)(C)CCCC(=O)O`, the IC50 (literature IC50, protein: human gamma-butyrobetaine hydroxylase, PDB entry 4c5w) is listed as 3300 nM (active).

For `COc1cc(Nc2nccc(Nc3ccc4c(C)[nH]nc4c3)n2)cc(OC)c1OC`, the IC50 (literature IC50, protein: Bromodomain-containing protein 4 BRD4-1, PDB entry 4o78) is listed as 4600 nM (active).

In the case of `COc1cc(NC(=O)c2cccc3cccnc23)c(OC)cc1Cl`, the IC50 (literature IC50, protein: 3-OXOACYL-[ACYL-CARRIER-PROTEIN] REDUCTASE FABG, PDB entry 4bo1) is listed as 50 nM (active).

In the case of `[N-]=[N+]=N[C@H]1C[C@@H](C(=O)N2CCC[C@H]2C=N)N(C(=O)CCCc2ccccc2)C1`, the IC50 (literature IC50, protein: PROLYL ENDOPEPTIDASE, PDB entry 4bcb) is listed as 3 nM (active).

In the case of `CC(C)(C)OC(=O)NCc1cn([C@H]2C[C@@H](C(=O)N3CCC[C@H]3C=N)N(C(=O)CCCc3ccccc3)C2)nn1`, the IC50 (literature IC50, protein: PROLYL ENDOPEPTIDASE, PDB entry 4bcc) is listed as 9 nM (active).

For `Cc1c(O)cccc1C(=O)N[C@H](C(=O)N[C@@H](CO)C(=O)N[C@H](CCS(C)(=O)=O)Cc1ccc(CN)cc1)C(C)C`, the IC50 (literature IC50, protein: yeast 20S proteasomes, PDB entry 4int) is given as 1600 nM (active).

For `CC(C)C[C@H](NC(=O)[C@@H](Cc1ccc(CN)cc1)NC(=O)[C@H](Cc1ccccc1)N=[N+]=[N-])C(=O)N[C@H](CCS(C)(=O)=O)Cc1ccc(CN)cc1`, the IC50 (literature IC50, protein: yeast 20S proteasomes, PDB entry 4inu) is given as 0.55 nM (active).
